Data: paper PMC7862700, “An all-to-all approach to the identification of sequence-specific readers for epigenetic DNA modifications on cytosine”

Assays:
Experiment in all cases: DAPPL (digital affinity profiling via proximity ligation, sequencing); 10 mM Tris-HCl pH 7.5, 50 mM NaCl, 1 mM DTT, 4% glycerol, room temperature, 30 min; GST-TFs on glutathione beads, 16-mer random dsDNA library, 0.1% formaldehyde crosslink after washing; high values mean tight binding
Details in all cases: protein: recombinant; tags: N-terminal GST; dsDNA, one strand shown
FLI1 = molecular target: T1, FLI1 (Homo sapiens, UniProt Q01543 1-452)
T1 sequence: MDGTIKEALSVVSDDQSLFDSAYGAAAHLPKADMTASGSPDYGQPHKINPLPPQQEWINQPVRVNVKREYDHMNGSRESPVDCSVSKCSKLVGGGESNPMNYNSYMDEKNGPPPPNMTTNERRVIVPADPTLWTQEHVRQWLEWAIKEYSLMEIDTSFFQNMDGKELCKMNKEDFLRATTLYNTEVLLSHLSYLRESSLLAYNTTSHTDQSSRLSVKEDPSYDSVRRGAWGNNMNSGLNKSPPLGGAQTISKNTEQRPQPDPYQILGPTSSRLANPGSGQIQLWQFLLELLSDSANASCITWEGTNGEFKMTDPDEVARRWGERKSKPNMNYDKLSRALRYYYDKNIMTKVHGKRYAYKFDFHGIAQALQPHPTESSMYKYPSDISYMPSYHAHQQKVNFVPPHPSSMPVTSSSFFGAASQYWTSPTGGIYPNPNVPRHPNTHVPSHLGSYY
Method in brief: (§1)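 Human transcription factors were made in yeast as GST fusions, captured on glutathione beads and barcoded with DNA. With a tag-only sample included, the pool was incubated with 200 nmole of a random double-stranded 16-mer DNA library in Tris/NaCl/DTT/glycerol buffer at room temperature for 30 min, then crosslinked with 0.1% formaldehyde after washing, ligated by proximity, amplified and sequenced. For binding signal, each hexamer's read frequency for a factor is divided by its frequency for the tag-only sample.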

ELK1 = molecular target: T2, ELK1 (Homo sapiens, UniProt P19419 1-428)
T2 sequence: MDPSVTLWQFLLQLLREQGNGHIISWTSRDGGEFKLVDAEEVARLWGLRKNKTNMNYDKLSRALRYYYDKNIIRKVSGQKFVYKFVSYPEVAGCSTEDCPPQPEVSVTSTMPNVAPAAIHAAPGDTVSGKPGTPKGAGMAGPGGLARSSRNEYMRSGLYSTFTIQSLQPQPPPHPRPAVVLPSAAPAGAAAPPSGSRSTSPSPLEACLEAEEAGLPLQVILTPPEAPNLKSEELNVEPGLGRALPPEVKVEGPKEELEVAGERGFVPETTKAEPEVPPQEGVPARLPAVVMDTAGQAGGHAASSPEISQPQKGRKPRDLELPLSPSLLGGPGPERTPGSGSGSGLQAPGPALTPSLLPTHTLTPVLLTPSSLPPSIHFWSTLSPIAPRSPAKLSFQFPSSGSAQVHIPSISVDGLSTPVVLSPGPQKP
Method in brief: as §1

GABPA = molecular target: T3, GABPA (Homo sapiens, UniProt Q06546 1-454)
T3 sequence: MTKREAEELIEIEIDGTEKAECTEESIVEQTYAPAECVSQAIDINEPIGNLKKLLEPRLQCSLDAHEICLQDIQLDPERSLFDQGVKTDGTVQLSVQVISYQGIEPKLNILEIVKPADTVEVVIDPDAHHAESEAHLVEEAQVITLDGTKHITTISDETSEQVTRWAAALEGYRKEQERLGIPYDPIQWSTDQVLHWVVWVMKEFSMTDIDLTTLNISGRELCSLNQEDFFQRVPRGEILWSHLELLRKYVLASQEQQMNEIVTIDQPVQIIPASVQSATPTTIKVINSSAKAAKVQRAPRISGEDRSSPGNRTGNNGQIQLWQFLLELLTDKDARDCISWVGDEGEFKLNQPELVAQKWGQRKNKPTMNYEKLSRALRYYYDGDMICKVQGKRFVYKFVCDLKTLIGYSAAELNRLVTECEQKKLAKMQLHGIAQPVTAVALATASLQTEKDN
Method in brief: as §1

ERG = molecular target: T4, ERG (Homo sapiens, UniProt P11308 1-479)
T4 sequence: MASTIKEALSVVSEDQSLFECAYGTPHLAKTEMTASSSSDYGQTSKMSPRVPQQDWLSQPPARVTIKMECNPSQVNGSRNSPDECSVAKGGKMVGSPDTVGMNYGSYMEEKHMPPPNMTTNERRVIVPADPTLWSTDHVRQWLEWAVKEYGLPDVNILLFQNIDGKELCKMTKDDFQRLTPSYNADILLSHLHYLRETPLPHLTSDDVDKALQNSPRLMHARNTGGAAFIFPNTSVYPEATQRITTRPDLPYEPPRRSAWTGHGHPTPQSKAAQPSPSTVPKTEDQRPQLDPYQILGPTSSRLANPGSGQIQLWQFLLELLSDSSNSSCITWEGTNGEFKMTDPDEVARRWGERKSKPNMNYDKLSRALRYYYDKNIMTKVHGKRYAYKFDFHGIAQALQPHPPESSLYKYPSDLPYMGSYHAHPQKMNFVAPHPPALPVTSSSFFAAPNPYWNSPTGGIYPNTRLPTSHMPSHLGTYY
Method in brief: as §1

ELF1 = ELF1 (Homo sapiens, UniProt P32519 1-619)
ELF1, sequence (P32519 whole entry): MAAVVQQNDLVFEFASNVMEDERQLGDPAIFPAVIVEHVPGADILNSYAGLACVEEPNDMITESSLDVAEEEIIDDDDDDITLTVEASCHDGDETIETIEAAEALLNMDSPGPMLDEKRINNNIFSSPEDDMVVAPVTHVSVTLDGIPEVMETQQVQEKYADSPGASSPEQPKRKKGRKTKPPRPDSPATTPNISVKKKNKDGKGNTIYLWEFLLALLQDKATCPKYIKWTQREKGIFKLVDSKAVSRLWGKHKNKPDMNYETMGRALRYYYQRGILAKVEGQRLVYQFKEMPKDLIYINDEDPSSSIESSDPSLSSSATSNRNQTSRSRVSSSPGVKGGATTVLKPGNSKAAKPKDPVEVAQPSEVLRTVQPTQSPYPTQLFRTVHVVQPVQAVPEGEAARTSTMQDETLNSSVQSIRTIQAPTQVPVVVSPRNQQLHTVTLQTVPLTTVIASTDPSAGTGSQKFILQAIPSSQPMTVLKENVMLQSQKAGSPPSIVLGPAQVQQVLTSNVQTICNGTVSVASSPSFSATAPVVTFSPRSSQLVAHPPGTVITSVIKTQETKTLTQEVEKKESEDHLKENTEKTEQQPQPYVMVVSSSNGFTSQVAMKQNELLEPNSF
Method in brief: as §1

SPI1 = SPI1 (Homo sapiens, UniProt P17947 1-270)
Method in brief: as §1

SPIB = SPIB (Homo sapiens, UniProt Q01892 1-262)
SPIB, sequence (Q01892 whole entry): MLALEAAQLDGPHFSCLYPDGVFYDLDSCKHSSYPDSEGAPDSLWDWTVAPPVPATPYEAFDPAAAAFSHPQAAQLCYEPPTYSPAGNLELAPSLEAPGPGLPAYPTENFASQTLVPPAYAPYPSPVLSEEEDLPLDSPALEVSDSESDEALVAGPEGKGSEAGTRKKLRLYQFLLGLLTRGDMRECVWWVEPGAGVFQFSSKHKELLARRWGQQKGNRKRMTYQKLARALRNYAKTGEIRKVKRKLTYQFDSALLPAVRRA
Method in brief: as §1

ELK3 = molecular target: T5, ELK3 (Homo sapiens, UniProt P41970 1-407)
T5 sequence: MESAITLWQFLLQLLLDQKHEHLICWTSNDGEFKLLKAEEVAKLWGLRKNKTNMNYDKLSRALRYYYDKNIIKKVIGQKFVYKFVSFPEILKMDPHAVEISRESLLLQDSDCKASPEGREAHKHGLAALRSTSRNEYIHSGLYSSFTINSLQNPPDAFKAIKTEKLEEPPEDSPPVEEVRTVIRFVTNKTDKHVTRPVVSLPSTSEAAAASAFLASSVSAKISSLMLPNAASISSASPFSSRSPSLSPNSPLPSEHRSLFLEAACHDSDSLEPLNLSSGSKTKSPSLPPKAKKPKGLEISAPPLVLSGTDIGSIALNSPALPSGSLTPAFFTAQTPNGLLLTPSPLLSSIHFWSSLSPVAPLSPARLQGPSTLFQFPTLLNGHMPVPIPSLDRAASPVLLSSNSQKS
Method in brief: as §1

FEV = molecular target: T6, FEV (Homo sapiens, UniProt Q99581 1-238)
T6 sequence: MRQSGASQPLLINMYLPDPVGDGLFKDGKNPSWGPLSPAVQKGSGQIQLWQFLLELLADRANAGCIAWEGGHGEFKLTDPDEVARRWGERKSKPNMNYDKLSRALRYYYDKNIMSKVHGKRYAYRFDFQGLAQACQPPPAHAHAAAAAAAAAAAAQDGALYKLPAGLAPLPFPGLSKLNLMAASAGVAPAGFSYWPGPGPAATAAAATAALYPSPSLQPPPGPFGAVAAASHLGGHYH
Method in brief: as §1

ETV5 = ETV5 (Homo sapiens, UniProt P41161 1-510)
ETV5, sequence (P41161 whole entry): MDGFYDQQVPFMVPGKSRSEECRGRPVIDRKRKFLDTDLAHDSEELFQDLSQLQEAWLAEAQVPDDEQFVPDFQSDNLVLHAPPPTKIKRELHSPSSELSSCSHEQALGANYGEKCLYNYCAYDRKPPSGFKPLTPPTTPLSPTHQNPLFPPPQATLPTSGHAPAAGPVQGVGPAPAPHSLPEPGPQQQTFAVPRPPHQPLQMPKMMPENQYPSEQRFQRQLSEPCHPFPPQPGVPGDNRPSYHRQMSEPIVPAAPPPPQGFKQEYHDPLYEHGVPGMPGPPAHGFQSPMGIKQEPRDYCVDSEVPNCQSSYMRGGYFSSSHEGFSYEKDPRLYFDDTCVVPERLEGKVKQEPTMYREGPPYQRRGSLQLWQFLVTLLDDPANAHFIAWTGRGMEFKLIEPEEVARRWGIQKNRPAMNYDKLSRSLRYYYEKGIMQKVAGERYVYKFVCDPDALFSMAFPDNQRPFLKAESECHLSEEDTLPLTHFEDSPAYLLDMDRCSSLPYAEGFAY
Method in brief: as §1

SPIC = molecular target: T7, SPIC (Homo sapiens, UniProt Q8N5J4 1-248)
T7 sequence: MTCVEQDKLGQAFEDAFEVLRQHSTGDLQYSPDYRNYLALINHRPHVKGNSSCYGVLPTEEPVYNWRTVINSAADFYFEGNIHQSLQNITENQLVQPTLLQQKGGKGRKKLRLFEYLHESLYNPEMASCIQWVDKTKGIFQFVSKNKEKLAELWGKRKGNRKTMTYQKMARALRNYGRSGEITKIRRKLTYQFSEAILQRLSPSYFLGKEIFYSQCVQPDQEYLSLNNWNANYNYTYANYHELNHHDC
Method in brief: as §1

ELF4 = ELF4 (Homo sapiens, UniProt Q99607 1-663)
ELF4, sequence (Q99607 whole entry): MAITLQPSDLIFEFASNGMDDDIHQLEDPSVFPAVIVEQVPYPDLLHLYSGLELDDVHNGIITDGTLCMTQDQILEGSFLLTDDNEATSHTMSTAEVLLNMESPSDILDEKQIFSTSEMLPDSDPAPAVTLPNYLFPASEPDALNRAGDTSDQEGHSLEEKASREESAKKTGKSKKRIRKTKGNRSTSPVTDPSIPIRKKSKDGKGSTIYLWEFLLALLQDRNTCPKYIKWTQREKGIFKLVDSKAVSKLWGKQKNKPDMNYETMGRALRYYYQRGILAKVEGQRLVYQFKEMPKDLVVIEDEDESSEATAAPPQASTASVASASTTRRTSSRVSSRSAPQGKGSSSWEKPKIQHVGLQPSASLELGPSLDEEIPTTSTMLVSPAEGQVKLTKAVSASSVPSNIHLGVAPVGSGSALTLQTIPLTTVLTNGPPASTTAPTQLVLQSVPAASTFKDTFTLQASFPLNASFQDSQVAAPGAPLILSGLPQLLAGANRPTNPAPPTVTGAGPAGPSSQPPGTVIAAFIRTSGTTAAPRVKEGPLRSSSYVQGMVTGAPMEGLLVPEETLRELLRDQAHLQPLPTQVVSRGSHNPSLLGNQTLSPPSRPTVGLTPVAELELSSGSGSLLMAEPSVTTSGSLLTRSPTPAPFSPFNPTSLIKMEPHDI
Method in brief: as §1

ELK4 = molecular target: T8, ELK4 (Homo sapiens, UniProt P28324-2 1-405)
T8 sequence: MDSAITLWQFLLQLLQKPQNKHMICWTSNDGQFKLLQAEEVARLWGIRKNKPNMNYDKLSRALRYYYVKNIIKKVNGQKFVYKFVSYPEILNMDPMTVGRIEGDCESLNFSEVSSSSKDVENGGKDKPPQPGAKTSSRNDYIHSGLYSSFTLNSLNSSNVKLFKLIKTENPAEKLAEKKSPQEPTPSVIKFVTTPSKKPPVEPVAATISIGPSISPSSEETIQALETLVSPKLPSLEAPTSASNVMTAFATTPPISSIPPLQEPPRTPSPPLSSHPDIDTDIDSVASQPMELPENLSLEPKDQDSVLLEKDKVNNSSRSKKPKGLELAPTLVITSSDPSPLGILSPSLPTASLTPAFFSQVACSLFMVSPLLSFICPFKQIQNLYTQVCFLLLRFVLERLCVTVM
Method in brief: as §1

ETV2 = molecular target: T9, ETV2 (Homo sapiens, UniProt O00321 1-342)
T9 sequence: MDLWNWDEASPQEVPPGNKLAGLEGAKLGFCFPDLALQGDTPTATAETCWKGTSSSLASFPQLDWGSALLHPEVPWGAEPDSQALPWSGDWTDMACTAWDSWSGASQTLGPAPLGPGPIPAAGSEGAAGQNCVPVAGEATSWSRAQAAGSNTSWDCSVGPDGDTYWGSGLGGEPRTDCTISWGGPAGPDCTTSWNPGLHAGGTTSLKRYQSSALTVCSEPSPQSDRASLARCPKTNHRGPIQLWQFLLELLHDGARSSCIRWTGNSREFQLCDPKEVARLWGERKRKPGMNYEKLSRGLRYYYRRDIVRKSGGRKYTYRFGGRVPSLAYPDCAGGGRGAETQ
Method in brief: as §1

ELF3 = molecular target: T10, ELF3 (Homo sapiens, UniProt P78545 1-371)
T10 sequence: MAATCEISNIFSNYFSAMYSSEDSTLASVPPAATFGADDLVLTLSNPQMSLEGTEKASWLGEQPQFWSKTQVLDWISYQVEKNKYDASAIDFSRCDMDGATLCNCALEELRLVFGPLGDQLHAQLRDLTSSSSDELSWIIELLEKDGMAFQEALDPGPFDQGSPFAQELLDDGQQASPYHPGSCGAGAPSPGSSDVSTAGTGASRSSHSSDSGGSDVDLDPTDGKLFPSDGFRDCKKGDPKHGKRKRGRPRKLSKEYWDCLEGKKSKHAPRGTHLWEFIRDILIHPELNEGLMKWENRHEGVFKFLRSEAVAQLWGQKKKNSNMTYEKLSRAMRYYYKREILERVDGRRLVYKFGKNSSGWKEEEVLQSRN
Method in brief: as §1

EHF = molecular target: T11, EHF (Homo sapiens, UniProt Q9NZC4 1-300)
T11 sequence: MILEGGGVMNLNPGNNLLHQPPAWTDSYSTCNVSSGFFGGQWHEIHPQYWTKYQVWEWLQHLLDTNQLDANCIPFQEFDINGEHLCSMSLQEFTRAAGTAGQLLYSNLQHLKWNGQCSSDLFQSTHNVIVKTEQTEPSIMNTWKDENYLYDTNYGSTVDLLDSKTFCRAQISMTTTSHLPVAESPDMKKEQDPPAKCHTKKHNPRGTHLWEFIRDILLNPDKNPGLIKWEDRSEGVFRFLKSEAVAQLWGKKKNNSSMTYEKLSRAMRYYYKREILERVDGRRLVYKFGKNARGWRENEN
Method in brief: as §1

ETV1 = ETV1 (Homo sapiens, UniProt P50549 1-477)
ETV1, sequence (P50549 whole entry): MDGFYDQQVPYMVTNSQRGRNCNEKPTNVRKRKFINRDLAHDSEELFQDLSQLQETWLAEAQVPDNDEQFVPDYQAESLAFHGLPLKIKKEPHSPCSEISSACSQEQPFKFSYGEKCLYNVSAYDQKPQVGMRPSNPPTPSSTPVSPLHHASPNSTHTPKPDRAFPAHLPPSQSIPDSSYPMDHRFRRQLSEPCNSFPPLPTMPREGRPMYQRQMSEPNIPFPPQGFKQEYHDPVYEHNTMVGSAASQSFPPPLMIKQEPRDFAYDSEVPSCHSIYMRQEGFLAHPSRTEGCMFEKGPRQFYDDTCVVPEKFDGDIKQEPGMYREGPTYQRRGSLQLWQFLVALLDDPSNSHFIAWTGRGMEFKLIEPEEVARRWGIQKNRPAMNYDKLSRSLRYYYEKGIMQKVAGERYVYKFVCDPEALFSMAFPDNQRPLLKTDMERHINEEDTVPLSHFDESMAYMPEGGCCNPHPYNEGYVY
Method in brief: as §1

Row | Sequence | binding signal (FLI1) | binding signal (ELK1) | binding signal (GABPA) | binding signal (ERG) | binding signal (ELF1) | binding signal (SPI1) | binding signal (SPIB) | binding signal (ELK3) | binding signal (FEV) | binding signal (ETV5) | binding signal (SPIC) | binding signal (ELF4) | binding signal (ELK4) | binding signal (ETV2) | binding signal (ELF3) | binding signal (EHF) | binding signal (ETV1)
1 | ACCCAA | 1.12 fold enrichment (6-mer frequency, TF over GST control) | 1.15 fold enrichment (6-mer frequency, TF over GST control) | 1.18 fold enrichment (6-mer frequency, TF over GST control) | 1.03 fold enrichment (6-mer frequency, TF over GST control) | 1.16 fold enrichment (6-mer frequency, TF over GST control) | 1.12 fold enrichment (6-mer frequency, TF over GST control) | 1.08 fold enrichment (6-mer frequency, TF over GST control) | 1.03 fold enrichment (6-mer frequency, TF over GST control) | 1.05 fold enrichment (6-mer frequency, TF over GST control) | 1.08 fold enrichment (6-mer frequency, TF over GST control) | 1.2 fold enrichment (6-mer frequency, TF over GST control) | 1.18 fold enrichment (6-mer frequency, TF over GST control) | 1.08 fold enrichment (6-mer frequency, TF over GST control) | 1.13 fold enrichment (6-mer frequency, TF over GST control) | 1.26 fold enrichment (6-mer frequency, TF over GST control) | – | –
2 | CCCTGT | 1.18 fold enrichment (6-mer frequency, TF over GST control) | 1.02 fold enrichment (6-mer frequency, TF over GST control) | 1.2 fold enrichment (6-mer frequency, TF over GST control) | 1.21 fold enrichment (6-mer frequency, TF over GST control) | 1.17 fold enrichment (6-mer frequency, TF over GST control) | 1.07 fold enrichment (6-mer frequency, TF over GST control) | 1.12 fold enrichment (6-mer frequency, TF over GST control) | – | 1.04 fold enrichment (6-mer frequency, TF over GST control) | 1.11 fold enrichment (6-mer frequency, TF over GST control) | 1.2 fold enrichment (6-mer frequency, TF over GST control) | 1.11 fold enrichment (6-mer frequency, TF over GST control) | 1.25 fold enrichment (6-mer frequency, TF over GST control) | 1.03 fold enrichment (6-mer frequency, TF over GST control) | 1.08 fold enrichment (6-mer frequency, TF over GST control) | 1.09 fold enrichment (6-mer frequency, TF over GST control) | 1.06 fold enrichment (6-mer frequency, TF over GST control)
3 | TGTGTT | 1.19 fold enrichment (6-mer frequency, TF over GST control) | 1.1 fold enrichment (6-mer frequency, TF over GST control) | 1.06 fold enrichment (6-mer frequency, TF over GST control) | 1.03 fold enrichment (6-mer frequency, TF over GST control) | 1.03 fold enrichment (6-mer frequency, TF over GST control) | – | – | 1.26 fold enrichment (6-mer frequency, TF over GST control) | 1.06 fold enrichment (6-mer frequency, TF over GST control) | 1.06 fold enrichment (6-mer frequency, TF over GST control) | 1.02 fold enrichment (6-mer frequency, TF over GST control) | 1.16 fold enrichment (6-mer frequency, TF over GST control) | 1.07 fold enrichment (6-mer frequency, TF over GST control) | 1.19 fold enrichment (6-mer frequency, TF over GST control) | 1.08 fold enrichment (6-mer frequency, TF over GST control) | 1.09 fold enrichment (6-mer frequency, TF over GST control) | –
